The source of these data is PubChem BioAssay (NCATS).

Common to all, as to experiment: qHTS profiling for inhibitors of Plasmodium falciparum proliferation (AID 504749); further: nearly all actives have a fitted effect of over 60% in size
What all share (conditions): P. falciparum in erythrocytes, SYBR Green DNA, 72 h; series mostly up to 28.7 µM
For orientation: Quantitative high-throughput screening tests each substance at several concentrations.

One assay concerns CP192. A digest of the protocol:
(§1)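 SYBR Green fluorescence (ex 485 nm, em 535 nm) reports parasite DNA after 72 h compound exposure of infected red cells at 0.3% parasitemia, 2.5% hematocrit; signal normalized to 0.29 uM artemisinin and vehicle wells.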

The next assay relates to CP194. The gist of the method:
as §1

The test system of the next assay is CP201. The gist of the method:
as §1

The next assay concerns CP215. A digest of the protocol:
as §1

In a further assay the test system is CP217. A digest of the protocol: as §1
For another assay, the system named is CP237. The gist of the method:
as §1

Another assay concerns CP238. The gist of the method: as §1
Another assay has as its system CP247. A digest of the protocol:
as §1

A further assay has as its system CP250. A digest of the protocol: as §1
A further assay deals with CP252. A digest of the protocol: as §1
A further assay relates to CP256. A digest of the protocol:
as §1

A further assay deals with CP260. A digest of the protocol: as §1
In another assay the test system is CP262. A digest of the protocol:
as §1

The test system of another assay is CP265. A digest of the protocol:
as §1

Another assay has as its system CP266. The gist of the method:
as §1

The test system of another assay is CP268. The gist of the method:
as §1

The subject of the next assay is CP269. The gist of the method:
as §1

Another assay has as its system CP286. The gist of the method:
as §1

The next assay relates to CP211. The gist of the method: as §1

Records with an inconclusive call do not appear. The source made the active and inactive calls. The call rests on the fitted dose curve; in most records, active means well fitted inhibition curve with a large enough effect; inconclusive means small, poorly fitted or top-dose-only effect; inactive means flat fitted curve, though single readings scatter.
Potency means the concentration at half of the fitted maximal effect.

Regarding `CCS(=O)(=O)C(C)(C)S(=O)(=O)CC`, the Potency result in the assay on CP192, in the assay with CP194, with CP201, with CP215, in the assay with CP217 and in the assay with CP237 was “inactive” in each case. The Potency entry with CP238, in the assay on CP247, with CP250, in the assay on CP252, in the assay on CP256 and in the assay on CP260 was “inactive” in each case. Further, the Potency result in the assay with CP262, in the assay on CP265, with CP266, with CP268, in the assay with CP269 and in the assay with CP286 was “inactive” throughout.

Consider `CN1C(=O)[C@@H](NC(=O)c2cc3ccccc3[nH]2)N=C(c2ccccc2)c2ccccc21`, for which the Potency result in the assay with CP201, in the assay on CP247 and with CP262 was “inactive” each time.

Regarding `Clc1ccc(CO/N=C(\Cn2ccnc2)c2ccc(Cl)cc2Cl)c(Cl)c1`, the Potency in the assay on CP192 was 16.9 µM (active); with CP194 it was 10.7 µM (active); with CP215, 6.75 µM (active); in the assay with CP217, 3.98 µM (active); in the assay on CP237, 3.98 µM (active); in the assay on CP238 it was 5.01 µM (active). The Potency in the assay on CP247 was 4.47 µM (active); in the assay with CP250 it was 7.08 µM (active); with CP252, 6.31 µM (active); with CP260, 7.08 µM (active); in the assay on CP262, 15.1 µM (active); with CP265, 4.47 µM (active). In addition, the Potency in the assay with CP269 was 13.5 µM (active); in the assay on CP286, 5.62 µM (active).

Turning to `C[C@]12Cc3nonc3C[C@@H]1CC[C@@H]1[C@@H]2CC[C@@]2(C)[C@H]1CC[C@]2(C)O`, the Potency entry with CP192, in the assay on CP201, in the assay with CP211, with CP215, in the assay on CP237 and in the assay on CP238 was “inactive” throughout. Further, the Potency result with CP247, in the assay on CP250, in the assay on CP252, in the assay on CP256, in the assay on CP260 and with CP262 was “inactive” each time. In addition, the Potency entry in the assay on CP265, in the assay with CP266, in the assay on CP268, with CP269 and in the assay with CP286 was “inactive” throughout.

With `O=c1n(Cl)c(=O)n(Cl)c(=O)n1Cl`, the Potency result with CP192, with CP194, in the assay with CP201, in the assay with CP211, in the assay with CP215 and with CP217 was “inactive” each time. The Potency result with CP237, in the assay with CP238, in the assay on CP247, with CP250, in the assay with CP252 and with CP256 was “inactive” throughout. Further, the Potency entry with CP260, with CP262, in the assay on CP265, in the assay with CP266, in the assay with CP268 and with CP269 was “inactive” throughout. The Potency result in the assay with CP286 was “inactive”.

For `c1cc2c(c(N3CCNCC3)c1)OCCO2`, the Potency entry in the assay on CP192, in the assay on CP194, in the assay on CP201, with CP211, with CP215 and in the assay on CP217 was “inactive” throughout. For the same compound, the Potency entry with CP237, in the assay with CP238, in the assay with CP247, in the assay with CP250, with CP252 and with CP256 was “inactive” each time. The Potency result in the assay on CP260, with CP262, in the assay on CP265, in the assay on CP268, with CP269 and in the assay with CP286 was “inactive” throughout.

Regarding `CC[C@]1(O)CC[C@H]2[C@@H]3CCC4=CCCC[C@@H]4[C@H]3CC[C@@]21C`, the Potency entry with CP192, with CP194, in the assay on CP201, in the assay with CP211, with CP215 and in the assay with CP237 was “inactive” throughout. For the same compound, the Potency result with CP238, with CP247, with CP252, with CP260, in the assay with CP262 and in the assay on CP266 was “inactive” each time. Besides, the Potency result in the assay with CP268, in the assay on CP269 and with CP286 was “inactive” each time.

For `CN1C(=O)CN=C(c2ccccc2)c2cc([N+](=O)[O-])ccc21`, the Potency entry in the assay with CP192, with CP194, in the assay with CP201, in the assay with CP211, in the assay with CP217 and in the assay with CP237 was “inactive” in each case. For the same compound, the Potency entry in the assay with CP238, in the assay on CP247, in the assay on CP250, with CP252, in the assay with CP256 and in the assay with CP260 was “inactive” in each case. Further, the Potency entry in the assay with CP262, in the assay on CP265, in the assay on CP266, in the assay on CP268, in the assay on CP269 and in the assay on CP286 was “inactive” each time.

On to `CC(C)(C)OC(=O)c1ncn2c1[C@@H]1CCCN1C(=O)c1c(Br)cccc1-2`, for which the Potency entry in the assay on CP192, in the assay on CP194, in the assay on CP201, in the assay with CP211, in the assay on CP215 and in the assay on CP217 was “inactive” each time. The Potency entry with CP237, in the assay with CP238, in the assay on CP247, in the assay on CP250, in the assay on CP252 and with CP256 was “inactive” each time. Also, the Potency result with CP260, in the assay with CP262, in the assay with CP265, with CP266, in the assay with CP268 and with CP269 was “inactive” throughout. Further, in the assay with CP286, the Potency result was “inactive”.

Take `COC(=O)C1=CCCN(C)C1`: the Potency entry in the assay on CP192, in the assay with CP194, with CP201, in the assay on CP211, with CP215 and in the assay on CP217 was “inactive” each time. Besides, the Potency entry with CP237, in the assay on CP238, with CP247, with CP250, with CP252 and in the assay with CP256 was “inactive” throughout. Also, the Potency entry in the assay on CP262, in the assay with CP265, in the assay on CP266, in the assay on CP268, in the assay on CP269 and in the assay with CP286 was “inactive” in each case.

As to `Cc1ncc2n1-c1ccc(Cl)cc1C(c1ccccc1F)=NC2`, the Potency entry with CP192, in the assay with CP194, with CP201, with CP211, in the assay with CP215 and with CP217 was “inactive” each time. For the same compound, the Potency result in the assay with CP237, in the assay on CP238, with CP247, in the assay on CP250, with CP252 and in the assay on CP256 was “inactive” in each case. For the same compound, the Potency entry in the assay on CP260, with CP262, in the assay with CP265, in the assay with CP266, in the assay on CP268 and in the assay on CP269 was “inactive” in each case. Further, the Potency entry in the assay on CP286 was “inactive”.

On to `CCN(CC)CCOC(=O)C(C)(c1ccccc1)c1ccccc1`, for which the Potency entry in the assay with CP192 and in the assay with CP201 was “inactive” throughout.

For the compound `COc1ccc(CN2CCNCC2)c(OC)c1OC`, the Potency entry in the assay with CP192, in the assay with CP217, in the assay with CP237, with CP238, with CP247 and in the assay with CP250 was “inactive” in each case. The Potency entry with CP252, with CP256, in the assay on CP260, in the assay with CP262, in the assay with CP265 and in the assay with CP286 was “inactive” each time.

Regarding `CC(Cc1ccccc1)NCc1ccccc1Cl` (stereo not given), the Potency result with CP192, in the assay with CP201, with CP211, in the assay with CP215, in the assay with CP250 and in the assay with CP262 was “inactive” each time. Further, the Potency result in the assay on CP266 and in the assay on CP286 was “inactive” throughout. The Potency with CP265 is 11.2 µM (active).

On to `C#C[C@]1(O)CC[C@H]2[C@@H]3CCC4=CC(=O)CCC4=C3C=C[C@@]21CC`, for which the Potency entry in the assay on CP192 and in the assay with CP211 was “inactive” throughout. The values for the Potency with CP237 and in the assay with CP247 were 0.178 µM (active) and 3.55 µM (active), respectively.

In the case of `N#Cc1nn(-c2c(Cl)cc(C(F)(F)F)cc2Cl)c(N)c1S(=O)C(F)(F)F` (stereo not given), the Potency with CP194 was 15.1 µM (active); in the assay with CP201, 13.5 µM (active); with CP217, 8.91 µM (active); in the assay with CP237, 5.01 µM (active); in the assay with CP250, 11.2 µM (active); in the assay with CP260 it was 8.91 µM (active). In addition, the Potency is 10.7 µM (active) in the assay on CP262, 6.01 µM (active) in the assay on CP268, 15.1 µM (active) in the assay on CP269 and 5.01 µM (active) in the assay with CP286.

Regarding `CNC(=O)NC(O)C(Cl)(Cl)Cl` (stereo not given), the Potency result with CP192, in the assay on CP194, in the assay on CP201, in the assay on CP211, in the assay on CP215 and with CP217 was “inactive” each time. The Potency entry in the assay with CP237, with CP238, with CP247, in the assay on CP250, with CP252 and with CP256 was “inactive” each time. The Potency result in the assay on CP260, in the assay with CP262, with CP265, in the assay with CP266, in the assay with CP268 and in the assay on CP269 was “inactive” throughout. In addition, the Potency result with CP286 is “inactive”.

Regarding `C[C@]12C=CC(=O)C=C1CC[C@@H]1[C@@H]2CC[C@@]2(C)[C@H]1CC[C@]2(C)O`, the Potency entry with CP217, in the assay on CP237, in the assay with CP238, in the assay with CP247, in the assay with CP250 and with CP252 was “inactive” in each case. Besides, the Potency entry in the assay on CP256, with CP260, in the assay with CP262, in the assay with CP265 and in the assay with CP286 was “inactive” in each case.
